In the supplement of paper PMC10849652 one finds log2 fold change data, which are given here for 38 targets.

Of roughly 7,900 targets only a part is listed; those with a hit were picked by preference. About 0.6% of all pairs of compound and target were hits. Unmarked numbers belong to inactive results.

Sequence of UniProt Q9NZ01 (Q9NZ01 whole entry, looked up): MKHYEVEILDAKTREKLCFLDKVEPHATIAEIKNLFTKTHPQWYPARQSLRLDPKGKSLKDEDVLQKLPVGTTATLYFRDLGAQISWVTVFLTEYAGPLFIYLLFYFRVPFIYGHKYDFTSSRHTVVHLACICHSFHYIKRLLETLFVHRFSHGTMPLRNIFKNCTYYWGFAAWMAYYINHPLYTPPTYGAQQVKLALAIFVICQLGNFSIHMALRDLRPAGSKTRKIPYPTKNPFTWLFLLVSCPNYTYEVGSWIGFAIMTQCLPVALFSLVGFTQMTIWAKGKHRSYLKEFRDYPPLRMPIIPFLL
Sequence of UniProt P08240 (P08240 whole entry, looked up): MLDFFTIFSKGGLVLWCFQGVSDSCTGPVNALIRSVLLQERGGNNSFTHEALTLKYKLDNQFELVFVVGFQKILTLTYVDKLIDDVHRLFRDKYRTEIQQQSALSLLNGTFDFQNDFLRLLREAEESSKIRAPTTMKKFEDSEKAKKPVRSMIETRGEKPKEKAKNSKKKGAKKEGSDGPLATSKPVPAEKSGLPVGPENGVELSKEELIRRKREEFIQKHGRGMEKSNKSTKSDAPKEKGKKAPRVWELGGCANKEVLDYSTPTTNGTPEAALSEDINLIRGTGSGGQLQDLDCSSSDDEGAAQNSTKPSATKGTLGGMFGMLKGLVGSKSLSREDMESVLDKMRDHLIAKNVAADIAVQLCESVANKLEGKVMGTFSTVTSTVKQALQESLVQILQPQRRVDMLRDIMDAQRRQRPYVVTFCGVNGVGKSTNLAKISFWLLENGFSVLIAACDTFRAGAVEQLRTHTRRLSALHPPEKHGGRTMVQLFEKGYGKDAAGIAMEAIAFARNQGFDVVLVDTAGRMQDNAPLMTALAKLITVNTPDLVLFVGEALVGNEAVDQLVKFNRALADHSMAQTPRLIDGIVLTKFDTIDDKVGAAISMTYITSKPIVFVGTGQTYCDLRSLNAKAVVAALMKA
Sequence of UniProt Q15796 (Q15796 whole entry, looked up): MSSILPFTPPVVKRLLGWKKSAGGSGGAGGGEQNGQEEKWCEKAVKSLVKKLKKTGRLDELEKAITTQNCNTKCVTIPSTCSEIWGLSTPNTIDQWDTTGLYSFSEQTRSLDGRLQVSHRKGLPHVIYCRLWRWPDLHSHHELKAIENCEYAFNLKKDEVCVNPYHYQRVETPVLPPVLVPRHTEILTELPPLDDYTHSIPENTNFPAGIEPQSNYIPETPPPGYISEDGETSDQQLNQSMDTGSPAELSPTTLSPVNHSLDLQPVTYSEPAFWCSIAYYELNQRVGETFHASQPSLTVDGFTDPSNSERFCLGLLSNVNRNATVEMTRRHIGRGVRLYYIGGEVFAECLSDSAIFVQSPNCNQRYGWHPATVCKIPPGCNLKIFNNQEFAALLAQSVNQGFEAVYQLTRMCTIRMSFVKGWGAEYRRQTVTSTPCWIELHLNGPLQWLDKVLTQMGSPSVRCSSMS
Sequence of UniProt Q15526 (Q15526 whole entry, looked up): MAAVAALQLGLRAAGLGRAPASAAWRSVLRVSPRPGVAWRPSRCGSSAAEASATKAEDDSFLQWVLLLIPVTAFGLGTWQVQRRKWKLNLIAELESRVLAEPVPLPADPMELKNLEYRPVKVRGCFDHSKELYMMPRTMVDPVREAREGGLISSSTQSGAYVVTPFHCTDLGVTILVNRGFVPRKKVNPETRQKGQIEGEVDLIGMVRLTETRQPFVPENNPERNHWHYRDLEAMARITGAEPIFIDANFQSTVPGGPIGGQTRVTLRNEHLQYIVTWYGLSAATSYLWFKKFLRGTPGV
Sequence of UniProt Q8TC07 (Q8TC07 whole entry, looked up): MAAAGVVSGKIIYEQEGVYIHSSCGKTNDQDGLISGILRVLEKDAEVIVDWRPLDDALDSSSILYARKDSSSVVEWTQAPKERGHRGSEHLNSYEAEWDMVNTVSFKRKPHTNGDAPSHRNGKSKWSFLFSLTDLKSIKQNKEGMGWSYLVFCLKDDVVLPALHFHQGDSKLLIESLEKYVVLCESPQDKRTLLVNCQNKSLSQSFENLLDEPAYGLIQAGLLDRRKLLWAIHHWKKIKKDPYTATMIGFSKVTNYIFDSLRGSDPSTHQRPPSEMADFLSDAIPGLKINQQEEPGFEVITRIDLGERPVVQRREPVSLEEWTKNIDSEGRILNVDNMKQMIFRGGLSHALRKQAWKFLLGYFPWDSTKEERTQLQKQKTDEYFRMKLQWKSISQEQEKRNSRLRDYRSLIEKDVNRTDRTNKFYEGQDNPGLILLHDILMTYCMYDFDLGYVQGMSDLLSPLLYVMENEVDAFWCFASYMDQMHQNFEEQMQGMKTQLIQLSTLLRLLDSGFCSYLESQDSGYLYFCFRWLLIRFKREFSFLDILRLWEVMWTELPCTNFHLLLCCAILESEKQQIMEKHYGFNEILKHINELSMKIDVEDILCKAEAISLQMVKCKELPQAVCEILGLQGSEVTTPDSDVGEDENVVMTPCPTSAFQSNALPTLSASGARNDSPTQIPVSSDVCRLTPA
Sequence of UniProt Q96BW9 (Q96BW9 whole entry, looked up): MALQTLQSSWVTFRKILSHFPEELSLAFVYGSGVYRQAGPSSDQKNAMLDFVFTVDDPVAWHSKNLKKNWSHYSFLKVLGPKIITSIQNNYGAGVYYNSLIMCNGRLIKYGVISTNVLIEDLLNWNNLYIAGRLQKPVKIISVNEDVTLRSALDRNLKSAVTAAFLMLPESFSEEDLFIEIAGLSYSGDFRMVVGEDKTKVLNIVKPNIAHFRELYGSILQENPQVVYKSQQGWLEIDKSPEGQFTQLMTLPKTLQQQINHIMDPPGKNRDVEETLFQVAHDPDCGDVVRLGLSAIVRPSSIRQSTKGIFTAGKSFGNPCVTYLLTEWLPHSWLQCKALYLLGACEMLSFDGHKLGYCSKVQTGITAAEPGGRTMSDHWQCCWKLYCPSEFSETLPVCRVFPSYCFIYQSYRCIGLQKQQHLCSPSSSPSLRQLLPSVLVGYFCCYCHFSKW
Sequence of UniProt Q96CQ1 (Q96CQ1 whole entry, looked up): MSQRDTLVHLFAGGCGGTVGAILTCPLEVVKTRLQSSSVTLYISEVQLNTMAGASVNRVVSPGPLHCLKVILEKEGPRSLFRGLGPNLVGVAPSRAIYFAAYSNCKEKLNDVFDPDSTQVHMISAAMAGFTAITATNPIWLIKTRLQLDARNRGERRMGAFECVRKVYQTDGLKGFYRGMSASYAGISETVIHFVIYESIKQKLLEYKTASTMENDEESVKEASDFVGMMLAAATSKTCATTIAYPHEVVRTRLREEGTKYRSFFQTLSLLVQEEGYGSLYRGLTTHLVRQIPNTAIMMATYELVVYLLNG
Sequence of UniProt P63165 (P63165 whole entry, looked up): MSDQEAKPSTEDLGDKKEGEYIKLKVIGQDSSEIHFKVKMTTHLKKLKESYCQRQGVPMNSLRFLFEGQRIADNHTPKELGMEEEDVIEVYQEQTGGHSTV
Sequence of UniProt Q92609 (Q92609 whole entry, looked up): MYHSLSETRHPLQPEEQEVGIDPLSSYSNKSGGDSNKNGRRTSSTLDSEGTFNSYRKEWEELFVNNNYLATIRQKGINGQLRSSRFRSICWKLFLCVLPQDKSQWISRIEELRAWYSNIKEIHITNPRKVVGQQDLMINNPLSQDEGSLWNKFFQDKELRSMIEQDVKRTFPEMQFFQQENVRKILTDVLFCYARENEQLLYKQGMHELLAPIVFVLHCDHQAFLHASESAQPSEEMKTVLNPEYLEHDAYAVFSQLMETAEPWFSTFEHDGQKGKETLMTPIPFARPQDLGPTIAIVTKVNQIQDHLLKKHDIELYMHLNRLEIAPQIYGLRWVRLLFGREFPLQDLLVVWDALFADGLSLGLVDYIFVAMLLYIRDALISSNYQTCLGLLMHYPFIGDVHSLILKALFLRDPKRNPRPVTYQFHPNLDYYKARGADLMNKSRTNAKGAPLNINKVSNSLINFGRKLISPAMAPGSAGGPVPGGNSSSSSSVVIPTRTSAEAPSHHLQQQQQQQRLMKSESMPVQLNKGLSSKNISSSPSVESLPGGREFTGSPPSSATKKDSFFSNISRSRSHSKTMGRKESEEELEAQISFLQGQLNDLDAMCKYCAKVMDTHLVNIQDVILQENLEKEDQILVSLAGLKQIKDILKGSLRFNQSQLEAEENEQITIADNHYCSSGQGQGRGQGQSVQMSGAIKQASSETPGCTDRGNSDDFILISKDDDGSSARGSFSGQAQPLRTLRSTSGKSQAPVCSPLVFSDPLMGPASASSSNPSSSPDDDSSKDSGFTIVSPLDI
Sequence of UniProt Q8WVK2 (Q8WVK2 whole entry, looked up): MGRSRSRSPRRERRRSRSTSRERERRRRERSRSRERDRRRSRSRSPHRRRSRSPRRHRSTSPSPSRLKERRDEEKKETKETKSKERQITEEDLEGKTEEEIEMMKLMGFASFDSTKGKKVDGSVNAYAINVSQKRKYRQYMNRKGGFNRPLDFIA
Sequence of UniProt Q9Y5W9 (Q9Y5W9 whole entry, looked up): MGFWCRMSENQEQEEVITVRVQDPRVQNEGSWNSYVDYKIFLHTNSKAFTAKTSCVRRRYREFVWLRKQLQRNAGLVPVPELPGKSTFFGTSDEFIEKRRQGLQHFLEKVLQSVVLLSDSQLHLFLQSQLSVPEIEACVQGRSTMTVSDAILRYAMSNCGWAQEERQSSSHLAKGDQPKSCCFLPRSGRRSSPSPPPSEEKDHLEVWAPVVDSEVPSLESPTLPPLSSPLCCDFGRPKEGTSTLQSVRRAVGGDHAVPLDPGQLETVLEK
Sequence of UniProt Q9NQZ5 (Q9NQZ5 whole entry, looked up): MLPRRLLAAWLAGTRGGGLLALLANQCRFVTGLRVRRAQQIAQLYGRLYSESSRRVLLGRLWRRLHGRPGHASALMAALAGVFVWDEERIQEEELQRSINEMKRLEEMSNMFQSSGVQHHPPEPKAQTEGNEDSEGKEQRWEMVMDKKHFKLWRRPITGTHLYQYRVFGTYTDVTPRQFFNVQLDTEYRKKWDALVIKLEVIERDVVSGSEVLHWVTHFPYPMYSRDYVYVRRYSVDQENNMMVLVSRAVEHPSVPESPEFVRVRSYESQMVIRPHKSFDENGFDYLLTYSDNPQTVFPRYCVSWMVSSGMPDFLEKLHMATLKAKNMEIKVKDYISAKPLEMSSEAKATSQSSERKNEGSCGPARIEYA

Compound in the first assay: COc1cc(Nc2ncc3c(n2)-c2ccc(Cl)cc2C(c2c(F)cccc2OC)=NC3)ccc1C(=O)O [alisertib]
Briefly: log2 fold change, soluble protein after heating vs DMSO (PISA); higher = thermal stabilisation; K562 cells, 10 uM, 30 min; active = over 0.2 and 3.5 SD of the protein, either way, in both replicates (recomputed). In short, it runs like this:
(§1)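 K562 cells at 2×10^6 cells/mL were treated for 30 min with 10 μM compound, and aliquots were heated for 3 min over 48°C-58°C before pooling. Extraction used PBS with 0.5% NP-40 at 4°C, and soluble protein was the supernatant after 21,000xg for 90 min, measured by TMTpro 16plex LC-MS/MS with channel sums equalised. Thermal stability values, relative to control samples and from duplicates, are log2 fold changes.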
For SNRNP27 (UniProt Q8WVK2), the log2 fold change is -0.003.

As to SRP68 (UniProt Q9UHB9), the log2 fold change is -0.029.

Turning to SP3 (UniProt Q02447), the log2 fold change was -0.084.

Turning to TLK2 isoform 2 (UniProt Q86UE8), the log2 fold change was 0.115.

For the target STAT6 (UniProt P42226), the log2 fold change was 0.094.

As for SLC38A9 (UniProt Q8NBW4), the log2 fold change was 0.

STAM2 (UniProt O75886): the log2 fold change was 0.015.

Turning to SLC30A7 (UniProt Q8NEW0), the log2 fold change is -0.019.

Turning to STARD7 (UniProt Q9NQZ5), the log2 fold change was 0.027.

On to SUMO1 (UniProt P63165), for which the log2 fold change is -0.052.

Take STAT5A (UniProt P42229): the log2 fold change is -0.056.

With SRPRA (UniProt P08240), the log2 fold change is -0.005.

Consider TBC1D15 isoform 3 (UniProt Q8TC07), for which the log2 fold change was -0.052.

On to TFRC (UniProt P02786), for which the log2 fold change was -0.05.

Turning to SRSF7 (UniProt Q16629), the log2 fold change is -0.114.

For TAMM41 isoform 3 (UniProt Q96BW9), the log2 fold change was 0.019.

Turning to STK38 (UniProt Q15208), the log2 fold change is 0.007.

In the case of SLC6A6 (UniProt P31641), the log2 fold change is -0.031.

On to TBC1D23 (UniProt Q9NUY8), for which the log2 fold change is 0.023.

For the target SMAD9 (UniProt O15198), the log2 fold change is -0.014.

As for SRSF3 (UniProt P84103), the log2 fold change is -0.101.

TBCD (UniProt Q9BTW9): the log2 fold change is -0.078.

For TECR (UniProt Q9NZ01), the log2 fold change is -0.028.

With STK39 (UniProt Q9UEW8), the log2 fold change was -0.044.

Turning to TAF9 (UniProt Q16594), the log2 fold change was -0.109.

SUPT16H (UniProt Q9Y5B9): the log2 fold change is 0.12.

For SRFBP1 (UniProt Q8NEF9), the log2 fold change is -0.027.

For the target SLC9A6 isoform 2 (UniProt Q92581), the log2 fold change was -0.013.

For SNX11 (UniProt Q9Y5W9), the log2 fold change was -0.062.

As to SREK1 isoform 2 (UniProt Q8WXA9), the log2 fold change is -0.096.

SMAD2 (UniProt Q15796): the log2 fold change is 0.032.

Regarding TBC1D5 isoform 2 (UniProt Q92609), the log2 fold change is -0.021.

For SLC25A36 (UniProt Q96CQ1), the log2 fold change was -0.03.

For SLC7A6 (UniProt Q92536), the log2 fold change is -0.069.

Regarding SUGP1 (UniProt Q8IWZ8), the log2 fold change was -0.038.

On to TAOK1 (UniProt Q7L7X3), for which the log2 fold change is 0.043.

Regarding STXBP5 (UniProt Q5T5C0), the log2 fold change is -0.084.

Regarding SURF1 (UniProt Q15526), the log2 fold change was -0.098.

Compound in the next assay: COc1cc2nc(-c3cc(F)ccc3O)nc(N[C@@H]3CNC[C@H]3C(C)(C)O)c2cc1OC
The assay is described as above. The essentials: as §1
Regarding SNRNP27 (UniProt Q8WVK2), the log2 fold change is -0.015.

As to SRP68 (UniProt Q9UHB9), the log2 fold change was 0.016.

Take SP3 (UniProt Q02447): the log2 fold change is 0.037.

Turning to TLK2 isoform 2 (UniProt Q86UE8), the log2 fold change is -0.036.

On to STAT6 (UniProt P42226), for which the log2 fold change was 0.002.

Take SLC38A9 (UniProt Q8NBW4): the log2 fold change is 0.053.

As for STAM2 (UniProt O75886), the log2 fold change is 0.001.

Take SLC30A7 (UniProt Q8NEW0): the log2 fold change is 0.088.

In the case of STARD7 (UniProt Q9NQZ5), the log2 fold change is -0.171.

On to SUMO1 (UniProt P63165), for which the log2 fold change was -0.507 (active).

Consider STAT5A (UniProt P42229), for which the log2 fold change is 0.009.

For SRPRA (UniProt P08240), the log2 fold change is 0.122.

In the case of TBC1D15 isoform 3 (UniProt Q8TC07), the log2 fold change was -0.065.

As to TFRC (UniProt P02786), the log2 fold change was 0.017.

As to SRSF7 (UniProt Q16629), the log2 fold change was -0.047.

As to TAMM41 isoform 3 (UniProt Q96BW9), the log2 fold change is -0.169.

Take STK38 (UniProt Q15208): the log2 fold change was -0.006.

For SLC6A6 (UniProt P31641), the log2 fold change is -0.066.

Regarding TBC1D23 (UniProt Q9NUY8), the log2 fold change is -0.19.

SMAD9 (UniProt O15198): the log2 fold change was -0.012.

Take SRSF3 (UniProt P84103): the log2 fold change was -0.011.

Take TBCD (UniProt Q9BTW9): the log2 fold change is -0.006.

In the case of TECR (UniProt Q9NZ01), the log2 fold change is -0.102.

In the case of STK39 (UniProt Q9UEW8), the log2 fold change was 0.034.

For TAF9 (UniProt Q16594), the log2 fold change is 0.024.

As for SUPT16H (UniProt Q9Y5B9), the log2 fold change is -0.036.

Take SRFBP1 (UniProt Q8NEF9): the log2 fold change is 0.306.

As for SLC9A6 isoform 2 (UniProt Q92581), the log2 fold change was 0.062.

With SNX11 (UniProt Q9Y5W9), the log2 fold change was -0.15.

SREK1 isoform 2 (UniProt Q8WXA9): the log2 fold change is -0.072.

SMAD2 (UniProt Q15796): the log2 fold change is -0.016.

With TBC1D5 isoform 2 (UniProt Q92609), the log2 fold change was 0.006.

As for SLC25A36 (UniProt Q96CQ1), the log2 fold change was 0.083.

Regarding SLC7A6 (UniProt Q92536), the log2 fold change is 0.028.

Turning to SUGP1 (UniProt Q8IWZ8), the log2 fold change was -0.007.

As for TAOK1 (UniProt Q7L7X3), the log2 fold change is -0.088.

STXBP5 (UniProt Q5T5C0): the log2 fold change was 0.015.

Take SURF1 (UniProt Q15526): the log2 fold change is -0.004.
